The list is not random: actives were taken first. Their share in the collection is about 3.5%.
GPR151 ag = activators of human GPR151; 1% of 650,000 active; PathHunter beta-arrestin GPR151 cells, luminescence; AID 1508602; Q8TDV0; activation, % at 11.2 µM; in the data active = activation above about 4.9%;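 also: 0% = median of compound wells and 100% = cells with positive control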
MITF primary = inhibitors of human MITF; AID 1259374; AlphaScreen MITF homodimerization, bead proximity signal; 0.91% of 650,000 active; inhibition, % at 2.6 µM; in the data active = inhibition above about 50%;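 also: 0% = vehicle wells with protein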
FBW7 act = human FBW7 E3 ligase activation, primary screen | normalized activity (activation), % at 26.1 µM | 0.13% of 650,000 active | Q969H0 | AlphaScreen FBW7–phospho-cyclin E peptide binding, activator screen; in the data active = normalized activity above about 1.9%;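 also: purified mutant Fbw7 with reduced substrate affinity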
Target sequence (Q969H0 whole entry, looked up): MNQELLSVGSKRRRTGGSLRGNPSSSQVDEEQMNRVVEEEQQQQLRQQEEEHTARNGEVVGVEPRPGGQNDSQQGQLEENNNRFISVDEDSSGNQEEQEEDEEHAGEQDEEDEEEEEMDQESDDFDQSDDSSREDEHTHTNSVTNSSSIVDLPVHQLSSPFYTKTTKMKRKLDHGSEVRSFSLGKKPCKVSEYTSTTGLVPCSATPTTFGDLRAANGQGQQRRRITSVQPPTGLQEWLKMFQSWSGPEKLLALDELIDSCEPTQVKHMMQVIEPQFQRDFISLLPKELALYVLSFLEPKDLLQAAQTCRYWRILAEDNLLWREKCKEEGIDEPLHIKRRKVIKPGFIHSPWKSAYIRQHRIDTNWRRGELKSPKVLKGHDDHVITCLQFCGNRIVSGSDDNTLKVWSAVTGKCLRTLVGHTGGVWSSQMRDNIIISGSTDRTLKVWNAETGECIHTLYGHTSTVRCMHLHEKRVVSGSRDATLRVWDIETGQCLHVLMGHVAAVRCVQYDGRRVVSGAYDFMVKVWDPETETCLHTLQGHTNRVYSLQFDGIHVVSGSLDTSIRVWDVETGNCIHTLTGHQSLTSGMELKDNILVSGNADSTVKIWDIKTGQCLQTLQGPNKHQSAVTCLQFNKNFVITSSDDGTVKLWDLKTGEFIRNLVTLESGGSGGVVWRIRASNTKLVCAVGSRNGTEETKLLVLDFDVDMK
TEAD-YAP block = TEAD-YAP interaction inhibition. 1.4% of 640,000 active. AID 1259422. inhibition, % at 9.12 µM. HEK-TIYL cells, TEAD-Gal4/YAP UAS-luciferase luminescence; in the data active = inhibition above about 32%;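 also: 0% = median of test compound wells and 100% = reference inhibitor wells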
GPR151 confirm = confirmation of human GPR151 activators; shares compounds with GPR151 ag; GPR151 PathHunter beta-arrestin cells, luminescence, 90 min; % of EA-reagent control over plate median; activation, % at 11.2 µM; 6,700 tested, under 10 active; AID 1508609;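 active = mean percent activation across replicates above the confirmation screen cutoff of 4.91%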
GPR119 ag = counter-screen for GPR151 activators: effect on human GPR119 | shares compounds with GPR151 ag | GPR119 PathHunter beta-arrestin cells, luminescence, 90 min; 0 = compound-well median, 100 = enzyme-acceptor control | 0.3% of 6,700 active | activation, % at 11.2 µM;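 active = mean percent activation in the counterscreen above 29.09%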;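 also: counterscreen on off-target GPR119 to flag nonselective hits from the GPR151 activator screen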
* hit, by the source's call; nt = no result given.

SMILES	GPR151 ag	MITF primary	FBW7 act	TEAD-YAP block	GPR151 confirm	GPR119 ag
CCOC(=O)C(=O)NC(Cc1ccccc1)c1ccccc1 (stereo not given)	1	13	0	2	nt	nt
COc1ccccc1N1CC(C(=O)Nc2nnc(SC3CCCC3)s2)CC1=O (stereo not given)	6.2*	3	0	11	1	1
CN1C(=O)/C(=C2\SC(=S)N(c3ccc(C(=O)O)cc3)C2=O)c2ccccc21	5.6*	21	0	7	1	16
Cc1nc2nc(C(F)(F)F)[nH]n2c(=O)c1Cc1ccccc1	8.1*	-3	0	-2	0	0
CCOC(=O)Cn1c(=NC(=O)c2cc(=O)c3ccccc3o2)sc2cc(F)ccc21	5.1*	-3	0	1	0	3
CCOc1cc(C#N)ccc1OCC(=O)NC(C)c1ccccc1 (stereo not given)	13*	6	0	2	0	5
CN(Cc1ccccc1)C(=O)COc1ccc2ccccc2c1	0	20	1	-45	nt	nt
CCC1SC(CC)C(=O)N(CC(=O)Nc2cccc(C)c2)C1=O (stereo not given)	-1	-11	0	8	nt	nt
COc1ccccc1Cn1c(=S)[nH]c2cc(C(=O)NCc3ccc(C)cc3)ccc2c1=O	-1	29	0	3	nt	nt
c1ccc(-n2cnc3c(NCc4cccnc4)nc(-c4ccc(N5CCOCC5)nc4)nc32)cc1	5.7*	0	0	46*	-1	-10
CC(C)OCCCNc1ncnc(N)c1[N+](=O)[O-]	7.7*	7	0	40*	0	-8
Cc1ccccc1CN(c1ccc(C(=O)NC(C)(C)C)cc1)S(C)(=O)=O	0	4	0	7	nt	nt
O=C(CN(Cc1ccccc1F)S(=O)(=O)c1ccc(Cl)cc1)NCCCO	6.0*	5	0	11	1	8
CCC(C)NC(=O)C1=CC(c2cccc(OC)c2)=NS(=O)(=O)N1C (stereo not given)	5.2*	-4	0	5	0	-8
Cc1ccc(S(=O)(=O)NC(=O)N2CCCCCC2)cc1	-1	2	0	-3	nt	nt
CC(OCc1ccccc1)C(NC(=O)OC(C)(C)C)C(=O)Nc1nccs1 (stereo not given)	13*	-1	0	1	1	7
Cc1ccc(OCCOCCNCCN(C)C)c(I)c1	5	-17	0	-3	nt	nt
CCOc1nc(SC)nc2sc3c(c12)CC(C)(C)OC3	1	0	0	0	nt	nt
COc1ccc(NC(=O)CN2C(=O)COc3ccc(C)cc32)cc1OC	6.0*	6	0	6	1	10
COc1c(C)cc(Br)cc1C(=O)NC(=S)Nc1nnn(C)n1	-1	9	0	3	nt	nt
Cc1cccc(CC(Cc2nc3ccccc3[nH]2)c2nc3ccccc3[nH]2)c1 (stereo not given)	5.6*	6	0	12	0	-11
COCCCNC(=O)CN1N=C(c2ccc(C)cc2)CCC1=O	0	-7	0	5	nt	nt
CC1=C(C(=O)OCc2ccc3c(c2)OCO3)C(c2cccc(Cl)c2)NC(=O)N1 (stereo not given)	6.6*	-4	0	25	1	14
CCc1sc(NC(=O)CN2CCCC2)nc1-c1ccccc1	1	5	0	22	nt	nt
O=C(Nc1ccc(S(=O)(=O)NCc2ccccc2)cc1)N1CCCC1	7.0*	1	0	1	0	15
SMILES	GPR151 ag	MITF primary	FBW7 act	TEAD-YAP block	GPR151 confirm	GPR119 ag
Cc1cccn2cc(CNC(=O)CCc3nnc(CCCc4ccccc4)o3)nc12	-1	12	0	4	nt	nt
CCOC(=O)C1=C(C)N(C)C(SC)=NC1c1ccco1 (stereo not given)	6.4*	9	0	-2	1	5
Cc1nc2ccccc2c(=O)n1-c1ccc(N2CCOCC2)c(C(F)(F)F)c1	5.9*	-5	0	9	1	-4
O=C(Nc1ccc(Oc2ccc(Cl)cc2)cc1)C1CCCN1C(=O)OCc1ccccc1 (stereo not given)	5.5*	11	0	5	-1	4
CNC(=O)c1ccccc1Nc1cc(Nc2ccc(C(=O)NC[C@H](O)C(=O)N(C)C)cc2OC)ncc1C(F)(F)F	-1	29	0	17	nt	nt
COc1cc(OC)cc(-n2nc(C(=O)N3CCCCC3)c3ccccc3c2=O)c1	13*	10	0	6	0	0
COc1ccc(S(=O)(=O)Nc2ccc3oc4c(c3c2)CCCC4)cc1[N+](=O)[O-]	6.4*	-4	0	10	0	1
